According to PubChem BioAssay (NCATS):
Records with an inconclusive call do not appear. Active and inactive are the calls of the source. Calls come from the whole dose curve; as a rule, active = well fitted inhibition curve with a large enough effect; inconclusive = small, poorly fitted or top-dose-only effect; inactive = flat fitted curve, though single readings scatter.

What follows are compounds tested on DIV30 (assay: qHTS profiling for inhibitors of Plasmodium falciparum proliferation (AID 504749; note: nearly all actives have a fitted effect of over 60% in size;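 for activity, negative = inhibition: 0% = DMSO vehicle and full inhibition = artemisinin control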)). Conditions: P. falciparum in erythrocytes, SYBR Green DNA, 72 h; series mostly up to 12.8 µM; activity, negative = inhibition: at the top concentration.
In short: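 Three-day growth assay of blood-stage parasites in erythrocytes (0.3% parasitemia, 2.5% hematocrit) at 37 C, 5% CO2, quantified by SYBR Green DNA staining after overnight detergent lysis.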
Potency is the fitted concentration of half-maximal effect.

SMILES | activity, negative = inhibition | Potency
C[C@]12C=CC(=O)C=C1CCC1C2C(O)C[C@]2(C)C1CC[C@]2(O)C(=O)CO (some centres not stated) | -15.9% [at 28.7 µM] (inactive) | –
CC1(C)S[C@H]2C(NC(=O)[C@@H](N)c3ccc(O)cc3)C(=O)N2[C@@H]1C(=O)O (some centres not stated) | -0.299% [at 28.7 µM] (inactive) | –
CC(C)=CCC[C@](C)(O)C1CC=C(C)CC1 (some centres not stated) | -1.84% [at 28.7 µM] (inactive) | –
C[C@]1(c2ccccc2)OC(C(=O)O)=CC1=O | 7.56% [at 28.7 µM] (inactive) | –
CC(=O)N[C@H](CC(C)C)C(=O)O | -9.84% [at 28.7 µM] (inactive) | –
COc1ccc2cc(C(C)CO)ccc2c1 (configuration not stated) | 0.482% [at 28.7 µM] (inactive) | –
COC1C=CO[C@@]2(C)Oc3c(C)c(O)c4c(O)c(c(C=NN5CCN(C)CC5)c(O)c4c3C2=O)NC(=O)/C(C)=C\C=CC(C)C(O)[C@@H](C)C(O)C(C)[C@H](OC(C)=O)C1C (some centres not stated) | – | 536 nM (active)
CC1CCC(C(C)C)C(=O)C1 (configuration not stated) | -2.96% [at 28.7 µM] (inactive) | –
CNC1CC(N)[C@H](O)[C@@H](O[C@@H]2OC(CO)C3OC4(OC(C(N)CO)C(O)C(O)C4O)O[C@@H]3[C@H]2O)C1O (some centres not stated) | 0.235% [at 28.7 µM] (inactive) | –
CCCC(=O)O[C@]1(C(=O)CO)CCC2[C@@H]3CCC4=CC(=O)CC[C@]4(C)C3C(O)C[C@]21C (some centres not stated) | -2.33% [at 28.7 µM] (inactive) | –
CC(=O)[C@]1(O)CCC2C3C=C(Cl)C4=CC(=O)C5CC5[C@@]4(C)C3CC[C@]21C (some centres not stated) | -12.8% [at 28.7 µM] (inactive) | –
CC(=O)N[C@@H]1C(O)OC(CO)C(O)C1O (some centres not stated) | -8.75% [at 28.7 µM] (inactive) | –
C/C1=C2N=C(/C=C3N=C(/C(C)=C4\[N-]C(C)(C5N=C1C(C)(CCC(=O)NCC(C)OP(=O)([O-])O[C@H]1C(O)C(n6cnc7cc(C)c(C)cc76)O[C@@H]1CO)C5CC(N)=O)C(C)(CC(N)=O)C4CCC(N)=O)C(C)(CC(N)=O)C\3CCC(N)=O)C(C)(C)C/2CCC(N)=O.[CH2-]C1OC(n2cnc3c(N)ncnc32)C(O)C1O.[Co] (some centres not stated) | -11% [at 28.7 µM] (inactive) | –
O=C1OC(CO)C(O)C(O)C1O (configuration not stated) | -0.461% [at 28.7 µM] (inactive) | –
CNC1C(OC2C(O[C@@H]3C(O)C(O)[C@@H](N=C(N)N)C(O)C3N=C(N)N)OC(C)[C@@]2(O)CO)OC(CO)C(O)C1O (some centres not stated) | 3.12% [at 28.7 µM] (inactive) | –
COc1cc(C2c3cc4c(cc3C(O[C@@H]3OC5COC(c6cccs6)OC5C(O)C3O)C3COC(=O)C23)OCO4)cc(OC)c1O (some centres not stated) | – | 2130 nM (active)
Nc1nc2ncc(CNc3ccc(C(=O)NC(CCC(=O)O)C(=O)O)cc3)nc2c(=O)[nH]1 (configuration not stated) | -1.14% [at 28.7 µM] (inactive) | –
